The text below walks through data of PubChem BioAssay (NCATS).

Values joined by “and” are separate entries in the source; they are usually repeats but may differ in a detail not shown here. Equal entries are not always repeated. Records with an inconclusive call do not appear. Active and inactive are the calls of the source. Unless noted, the call rests on the fitted dose curve; in most records, active means well fitted inhibition curve with a large enough effect; inconclusive means small, poorly fitted or top-dose-only effect; inactive means flat fitted curve, though single readings scatter. Bounds are passed on as bounds.

Chain of Ubiquitin carboxyl-terminal hydrolase 1 (Homo sapiens) (O94782 whole entry, looked up): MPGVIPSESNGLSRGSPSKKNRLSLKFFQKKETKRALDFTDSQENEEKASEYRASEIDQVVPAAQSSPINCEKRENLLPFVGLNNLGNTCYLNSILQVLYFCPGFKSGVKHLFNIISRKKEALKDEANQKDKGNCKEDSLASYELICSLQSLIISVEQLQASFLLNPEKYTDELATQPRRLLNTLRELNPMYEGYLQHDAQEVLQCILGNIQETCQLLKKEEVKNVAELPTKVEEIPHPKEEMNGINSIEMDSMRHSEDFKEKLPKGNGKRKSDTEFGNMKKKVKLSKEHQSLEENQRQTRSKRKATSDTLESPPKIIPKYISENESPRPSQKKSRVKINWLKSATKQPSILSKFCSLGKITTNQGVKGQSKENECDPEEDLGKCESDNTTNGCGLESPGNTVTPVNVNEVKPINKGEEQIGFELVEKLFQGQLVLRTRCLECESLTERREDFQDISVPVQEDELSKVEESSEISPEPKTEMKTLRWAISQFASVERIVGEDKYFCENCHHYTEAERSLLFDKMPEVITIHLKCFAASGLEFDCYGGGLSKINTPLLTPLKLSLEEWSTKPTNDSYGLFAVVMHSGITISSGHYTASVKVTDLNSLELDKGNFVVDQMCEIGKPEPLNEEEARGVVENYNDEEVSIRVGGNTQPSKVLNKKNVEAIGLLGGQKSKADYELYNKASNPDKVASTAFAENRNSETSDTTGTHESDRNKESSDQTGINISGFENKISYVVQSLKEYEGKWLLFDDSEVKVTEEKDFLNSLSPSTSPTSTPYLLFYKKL

In one assay the target is Glucocorticoid receptor (Homo sapiens) (UniProt P04150). Description: GR-GFP Redistribution (AID 450;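 active means compounds whose dose series gives a full or clear partial fitted curve of increased nuclear translocation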; further: potency means the concentration at half of the fitted maximal effect). The note with it: U2OS GR-GFP nuclear translocation, laser cytometry, 2 h.
Chain of Glucocorticoid receptor (Homo sapiens) (P04150 whole entry, looked up): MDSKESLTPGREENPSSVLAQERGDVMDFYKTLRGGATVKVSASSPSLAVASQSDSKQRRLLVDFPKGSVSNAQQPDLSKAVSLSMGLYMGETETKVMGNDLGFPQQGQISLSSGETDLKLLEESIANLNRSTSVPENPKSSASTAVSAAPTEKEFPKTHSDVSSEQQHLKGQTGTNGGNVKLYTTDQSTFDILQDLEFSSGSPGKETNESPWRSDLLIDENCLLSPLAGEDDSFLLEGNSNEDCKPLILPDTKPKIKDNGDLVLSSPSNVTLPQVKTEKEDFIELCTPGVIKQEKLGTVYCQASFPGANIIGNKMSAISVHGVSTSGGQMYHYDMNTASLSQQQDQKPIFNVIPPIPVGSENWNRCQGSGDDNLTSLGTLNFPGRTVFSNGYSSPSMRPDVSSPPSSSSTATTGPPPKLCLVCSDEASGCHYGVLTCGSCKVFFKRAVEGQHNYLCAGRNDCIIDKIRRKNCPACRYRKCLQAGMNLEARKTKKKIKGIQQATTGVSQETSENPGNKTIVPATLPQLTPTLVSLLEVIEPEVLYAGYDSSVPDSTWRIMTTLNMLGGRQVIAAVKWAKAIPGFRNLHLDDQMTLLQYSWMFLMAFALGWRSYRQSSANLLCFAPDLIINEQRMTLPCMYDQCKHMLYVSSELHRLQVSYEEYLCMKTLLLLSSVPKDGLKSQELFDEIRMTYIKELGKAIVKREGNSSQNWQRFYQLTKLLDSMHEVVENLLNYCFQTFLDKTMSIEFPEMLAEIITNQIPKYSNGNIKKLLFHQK
`COc1cc(-c2ccc(N=Nc3ccc4c(S(=O)(=O)O)cc(S(=O)(=O)O)c(N)c4c3O)c(OC)c2)ccc1N=Nc1ccc2c(S(=O)(=O)O)cc(S(=O)(=O)O)c(N)c2c1O`: the Potency was > 20.6 µM (inactive) and > 46 µM (inactive).
The same measure, in the same setting: the same measure for `O=C(Nc1ccc(C(=O)Nc2ccc(C(=O)Nc3ccc(S(=O)(=O)O)c4cc(S(=O)(=O)O)cc(S(=O)(=O)O)c34)cc2)cc1)Nc1ccc(C(=O)Nc2ccc(C(=O)Nc3ccc(S(=O)(=O)O)c4cc(S(=O)(=O)O)cc(S(=O)(=O)O)c34)cc2)cc1`: > 46 µM (inactive).
Regarding `O=C(O)c1c(Br)c(Br)c(Br)c(Br)c1C1c2ccc(O)cc2Oc2cc(O)ccc21`, the Potency is > 46 µM (inactive).

Test system in a further assay: not listed separately
Description: qHTS Assay for Lipid Storage Modulators (AID 1519; calls by dose curve; on activity change, negative = inhibition: on the % scale 0 is the no-effect control and ±100 the full control effect). To be noted: Drosophila S3 cells, BODIPY lipid droplet/cell ratio, laser cytometry; at 57.5 µM (top of the series); cells loaded with oleic acid. The essentials:
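Cells seeded at 5,000 per well were treated with compounds over a concentration series and loaded with oleic acid (400 uM, as added). Lipid droplet fluorescence (488 nm excitation, 500-530 nm channel) was read by laser-scanning cytometry and normalized to 20 uM Triacsin C.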
Consider `O=c1c(O)cc(C2Oc3cc(O)cc(O)c3CC2O)cc2c(C3Oc4cc(O)cc(O)c4CC3O)cc(O)c(O)c12` (stereo not given), for which the activity change, negative = inhibition was 11.1% (inactive).
With `O=C(Nc1ccc(C(=O)Nc2ccc(C(=O)Nc3ccc(S(=O)(=O)O)c4cc(S(=O)(=O)O)cc(S(=O)(=O)O)c34)cc2)cc1)Nc1ccc(C(=O)Nc2ccc(C(=O)Nc3ccc(S(=O)(=O)O)c4cc(S(=O)(=O)O)cc(S(=O)(=O)O)c34)cc2)cc1`, the activity change, negative = inhibition was 5.27% (inactive).
On the same count and under the same terms, the same measure for `O=C(OC1Cc2c(O)cc(O)cc2OC1c1cc(O)c(=O)c2c(O)c(O)cc(C3Oc4cc(O)cc(O)c4CC3OC(=O)c3cc(O)c(O)c(O)c3)c2c1)c1cc(O)c(O)c(O)c1` (stereo not given): 15% (inactive).
The same measure, in the same setting: the figure for `O=C1c2ccc(O)c(O)c2C(=O)c2c(O)ccc(O)c21` is 6.47% (inactive).

The same assay, now with this note: Drosophila S3 cells, BODIPY lipid droplet/cell ratio, laser cytometry; measured here: cell count channel max response; cells loaded with oleic acid.
Consider `O=c1c(O)cc(C2Oc3cc(O)cc(O)c3CC2O)cc2c(C3Oc4cc(O)cc(O)c4CC3O)cc(O)c(O)c12` (stereo not given), for which the max response turned out to be 13.9%.
The same measure, in the same setting: the same measure for `COc1cc(-c2ccc(N=Nc3ccc4c(S(=O)(=O)O)cc(S(=O)(=O)O)c(N)c4c3O)c(OC)c2)ccc1N=Nc1ccc2c(S(=O)(=O)O)cc(S(=O)(=O)O)c(N)c2c1O`: 1.95%; for `O=C(Nc1ccc(C(=O)Nc2ccc(C(=O)Nc3ccc(S(=O)(=O)O)c4cc(S(=O)(=O)O)cc(S(=O)(=O)O)c34)cc2)cc1)Nc1ccc(C(=O)Nc2ccc(C(=O)Nc3ccc(S(=O)(=O)O)c4cc(S(=O)(=O)O)cc(S(=O)(=O)O)c34)cc2)cc1`: -4.46%.
The same measure, in the same setting: the figure for `O=C(OC1Cc2c(O)cc(O)cc2OC1c1cc(O)c(=O)c2c(O)c(O)cc(C3Oc4cc(O)cc(O)c4CC3OC(=O)c3cc(O)c(O)c(O)c3)c2c1)c1cc(O)c(O)c(O)c1` (stereo not given) is -10.5%; for `O=C1c2ccc(O)c(O)c2C(=O)c2c(O)ccc(O)c21` it is -10.7%.

Staying with this assay, now noted: Drosophila S3 cells, BODIPY lipid droplet/cell ratio, laser cytometry; measured here: lipid channel max response; cells loaded with oleic acid.
`O=c1c(O)cc(C2Oc3cc(O)cc(O)c3CC2O)cc2c(C3Oc4cc(O)cc(O)c4CC3O)cc(O)c(O)c12` (stereo not given): the max response amounted to 27.3%.
The same measure, in the same setting: the figure for `COc1cc(-c2ccc(N=Nc3ccc4c(S(=O)(=O)O)cc(S(=O)(=O)O)c(N)c4c3O)c(OC)c2)ccc1N=Nc1ccc2c(S(=O)(=O)O)cc(S(=O)(=O)O)c(N)c2c1O` is 8.3%.
On the same count and under the same terms, the same measure for `O=C(Nc1ccc(C(=O)Nc2ccc(C(=O)Nc3ccc(S(=O)(=O)O)c4cc(S(=O)(=O)O)cc(S(=O)(=O)O)c34)cc2)cc1)Nc1ccc(C(=O)Nc2ccc(C(=O)Nc3ccc(S(=O)(=O)O)c4cc(S(=O)(=O)O)cc(S(=O)(=O)O)c34)cc2)cc1`: 0.0462%; for `O=C(OC1Cc2c(O)cc(O)cc2OC1c1cc(O)c(=O)c2c(O)c(O)cc(C3Oc4cc(O)cc(O)c4CC3OC(=O)c3cc(O)c(O)c(O)c3)c2c1)c1cc(O)c(O)c(O)c1` (stereo not given): 7.68%.
Same read-out and setting: the figure for `O=C1c2ccc(O)c(O)c2C(=O)c2c(O)ccc(O)c21` is -3.59%.

Another assay deals with Ubiquitin carboxyl-terminal hydrolase 1 (Homo sapiens) (UniProt O94782). Description: Inhibitors of USP1/UAF1: Pilot qHTS (AID 504865). Further: potency means the concentration at half of the fitted maximal effect; nearly all actives have a fitted effect of over 35% in size. To be noted: purified USP1/UAF1, Ub-rhodamine cleavage fluorescence; series mostly up to 114 µM. The essentials:
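USP1/UAF1 complex (1nM) preincubated with compound 15 min at room temperature, then Ub-Rho substrate (150nM final) added. Fluorescence read kinetically at 480/540 nm, 6 reads every 60 seconds. Buffer: 50mM HEPES pH 7.8, 0.5mM EDTA, 0.1 mg/ml BSA, 1mM TCEP, 0.01% Tween-20.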
With `O=c1c(O)cc(C2Oc3cc(O)cc(O)c3CC2O)cc2c(C3Oc4cc(O)cc(O)c4CC3O)cc(O)c(O)c12` (stereo not given), the Potency was 35.5 µM (active).
The same measure, in the same setting: the same measure for `COc1cc(-c2ccc(N=Nc3ccc4c(S(=O)(=O)O)cc(S(=O)(=O)O)c(N)c4c3O)c(OC)c2)ccc1N=Nc1ccc2c(S(=O)(=O)O)cc(S(=O)(=O)O)c(N)c2c1O`: 17.8 µM (active) and 8.91 µM (active); for `O=C(Nc1ccc(C(=O)Nc2ccc(C(=O)Nc3ccc(S(=O)(=O)O)c4cc(S(=O)(=O)O)cc(S(=O)(=O)O)c34)cc2)cc1)Nc1ccc(C(=O)Nc2ccc(C(=O)Nc3ccc(S(=O)(=O)O)c4cc(S(=O)(=O)O)cc(S(=O)(=O)O)c34)cc2)cc1`: 39.8 µM (active); for `O=C1c2ccc(O)c(O)c2C(=O)c2c(O)ccc(O)c21`: 79.4 µM (active).

Test system in a further assay: not listed separately
Description: Confirmatory screen GU Rhodamine qHTS for Zika virus inhibitors qHTS (AID 1347157). Further: nearly all actives have a fitted effect of over 70% in size. Further: potency means the concentration at half of the fitted maximal effect.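 On activity change, negative = inhibition: plate controls were no-inhibitor wells for no effect and no-enzyme wells for full effect.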 To be noted: purified enzyme assay, Rhodamine110 substrate fluorescence, 15 min; series mostly up to 114 µM. The gist of the method:
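A qHTS format was used, with compound concentrations ranging up to 114 microM. Each compound was preincubated with 25 nM NS2B-NS3 protease, and the substrate was then added at 1.5 microM. Curves were fitted with a 4-parameter Hill model.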
For `O=C(Nc1cccc(C(=O)OCc2cc(=O)n3nc(C4CC4)sc3n2)c1)c1cccc(Cl)c1`, the Potency was 56.2 µM (active).
Still for that read-out and setting: the entry for `O=C(COC(=O)c1cccc(NC(=O)c2ccc(Br)cc2)c1)c1ccc(Br)cc1` is “inactive”; for `O=c1c(O)cc(C2Oc3cc(O)cc(O)c3CC2O)cc2c(C3Oc4cc(O)cc(O)c4CC3O)cc(O)c(O)c12` (stereo not given) it is 12.6 µM (active).
The same measure, in the same setting: the figure for `N#C/C(=C\c1ccc(-c2cc(Cl)ccc2Cl)o1)C(=O)Nc1ccccc1C(=O)O` is 3.16 µM (active); for `CC(C)c1nn2c(=O)cc(COC(=O)c3ccc(NC(=O)c4ccccc4Cl)cc3)nc2s1` it is “inactive”.
In the case of `CCOC(=O)c1ccc(N2C(=O)c3n[nH]c(-c4cccs4)c3C2c2ccc(C(C)(C)C)cc2)cc1` (stereo not given), the Potency was 20 µM (active).
On the same count and under the same terms, the same measure for `N#C/C(=C\c1ccc(-c2ccc(Cl)c(C(=O)O)c2)o1)c1nc2ccccc2[nH]1`: 25.1 µM (active); for `COc1cc(-c2ccc(N=Nc3ccc4c(S(=O)(=O)O)cc(S(=O)(=O)O)c(N)c4c3O)c(OC)c2)ccc1N=Nc1ccc2c(S(=O)(=O)O)cc(S(=O)(=O)O)c(N)c2c1O`: 2.82 µM (active); for `CCN(Cc1cccc(S(=O)(=O)O)c1)c1ccc(C(=C2C=CC(=[N+](CC)Cc3cccc(S(=O)(=O)O)c3)C=C2)c2ccc(O)cc2S(=O)(=O)O)cc1`: 4.47 µM (active).
Same read-out and setting: the figure for `O=C(Nc1ccc(C(=O)Nc2ccc(C(=O)Nc3ccc(S(=O)(=O)O)c4cc(S(=O)(=O)O)cc(S(=O)(=O)O)c34)cc2)cc1)Nc1ccc(C(=O)Nc2ccc(C(=O)Nc3ccc(S(=O)(=O)O)c4cc(S(=O)(=O)O)cc(S(=O)(=O)O)c34)cc2)cc1` is 2 µM (active); for `CCOC(=O)c1ccc(NC(=O)c2nc(SCc3ccccc3F)ncc2Cl)cc1` it is “inactive”.
Same read-out and setting: the figure for `O=C(O)c1ccccc1-c1c2cc(I)c(=O)c(I)c-2oc2c(I)c(O)c(I)cc12` is 14.1 µM (active).
Consider `CCc1nn2c(=O)cc(COC(=O)c3ccccc3NC(=O)c3ccc(C(C)(C)C)cc3)nc2s1`, for which the Potency result was “inactive”.
Regarding `O=C(Nc1ccc(C(=O)OCc2cc(=O)n3nc(C4CC4)sc3n2)cc1)c1ccc(F)cc1`, the Potency result is “inactive”.
The same measure, in the same setting: the figure for `CC(C)c1ccc(NC(=O)c2ccc3c(O)c(S(=O)(=O)c4ccccc4)c(=O)[nH]c3c2)cc1` is 17.8 µM (active); for `Cc1ccc(-c2nnc(Nc3ccc(O)cc3)c3ccccc23)cc1S(=O)(=O)NCc1nc2ccccc2[nH]1` it is “inactive”; for `O=C(OC1Cc2c(O)cc(O)cc2OC1c1cc(O)c(=O)c2c(O)c(O)cc(C3Oc4cc(O)cc(O)c4CC3OC(=O)c3cc(O)c(O)c(O)c3)c2c1)c1cc(O)c(O)c(O)c1` (stereo not given) it is 5.01 µM (active).
Regarding `CCOC(=O)c1ccccc1NC(=O)CSc1ccc(-c2sc(-c3ccccc3)nc2C)nn1`, the Potency result was “inactive”.
The same measure, in the same setting: the same measure for `CC(C)(C)c1ccc(C(=O)Nc2ccc(C(=O)OCc3cc(=O)n4ccsc4n3)cc2)cc1`: “inactive”.
Still for that read-out and setting: the entry for `CCOC(=O)c1c(-c2ccccc2)oc2ccc(NS(=O)(=O)c3ccc(C(C)C)cc3)cc12` is “inactive”.
The same measure, in the same setting: the same measure for `COC(=O)C1=C(c2ccccc2)c2ccccc2S(=O)(=O)N1CC(=O)Nc1ccccc1C(F)(F)F`: “inactive”; for `O=C(O)c1c(Br)c(Br)c(Br)c(Br)c1C1c2ccc(O)cc2Oc2cc(O)ccc21`: 12.6 µM (active); for `CC(C)(C)c1ccc(S(=O)(=O)c2cnc(SCC(=O)Nc3ccc4c(c3)OCCO4)[nH]c2=O)cc1`: 7.08 µM (active).
`CCOC(=O)c1ccc(N2C(=O)c3n[nH]c(-c4cccs4)c3C2c2ccc(Cl)cc2Cl)cc1` (stereo not given): the Potency was 31.6 µM (active).
As to `Cc1c(C2(c3cc(C(C)C)c(O)c(Br)c3C)OS(=O)(=O)c3ccccc32)cc(C(C)C)c(O)c1Br`, the Potency was 5.01 µM (active).
For the compound `Cc1ccc2nc(-c3ccc(N=Nc4cc(S(=O)(=O)O)c5ccccc5c4O)cc3)sc2c1S(=O)(=O)O`, the Potency is 3.16 µM (active).
Still for that read-out and setting: the same measure for `Cc1ccc(-c2cc(C(F)(F)F)c(C#N)c(SCC(=O)O)n2)cc1`: 44.7 µM (active); for `CCS(=O)(=O)c1cccc(C(=O)Nc2ccc(-c3nc4ccccc4s3)c(O)c2)c1`: 25.1 µM (active); for `O=C(CNC(=O)c1ccccc1F)OCc1cc(=O)n2nc(C3CCCCC3)sc2n1`: “inactive”.
With `O=C1c2ccc(O)c(O)c2C(=O)c2c(O)ccc(O)c21`, the Potency was 12.6 µM (active).
`COc1ccc2c(c1)Oc1nc(-c3ccc(C)s3)nc(SCC(=O)Nc3cccc(C(=O)O)c3)c1C2`: the Potency is 5.01 µM (active).
Same read-out and setting: the same measure for `O=C(Nc1ccc(C(=O)OCc2cc(=O)n3nc(C4CC4)sc3n2)cc1)c1cccc(F)c1`: “inactive”.
On the same count and under the same terms, the figure for `Cc1ccc(NC(=O)c2ccc3c(O)c(S(=O)(=O)c4ccccc4)c(=O)[nH]c3c2)cc1Cl` is 8.91 µM (active); for `Nc1c(N=Nc2ccc([N+](=O)[O-])cc2)c(S(=O)(=O)O)cc2cc(S(=O)(=O)O)c(/C=C/c3ccccc3)c(O)c12` it is 3.16 µM (active); for `CCOC(=O)c1ccc(CN(Cc2ccccc2C)S(=O)(=O)c2ccc(F)c(C(=O)Nc3cccc(OC)c3)c2)cc1` it is “inactive”.
The same measure, in the same setting: the same measure for `COC(=O)c1ccc([C@H]2Nc3ccc(S(=O)(=O)Nc4cccc(C)c4)cc3[C@H]3C=CC[C@H]32)cc1`: 25.1 µM (active); for `COc1ccc(NS(=O)(=O)c2ccc3c(c2)[C@H]2C=CC[C@H]2[C@@H](c2ccc(C(=O)O)cc2)N3)cc1`: 20 µM (active).
Take `CCOC(=O)c1ccc(CN(Cc2ccc(F)cc2)S(=O)(=O)c2cc(C(=O)Nc3cccc(C(F)(F)F)c3)ccc2F)cc1`: the Potency result is “inactive”.
Still for that read-out and setting: the same measure for `Cc1ccc(OCC(=O)Nc2ccccc2C(=O)OCc2cc(=O)n3nc(C4CC4)sc3n2)cc1`: “inactive”.
